Experiments:
Assay in all cases: DAPPL (digital affinity profiling via proximity ligation, sequencing); 10 mM Tris-HCl pH 7.5, 50 mM NaCl, 1 mM DTT, 4% glycerol, room temperature, 30 min; GST-TFs on glutathione beads, 16-mer random dsDNA library, 0.1% formaldehyde crosslink after washing; high values mean tight binding
FLI1 = target: T1, FLI1 (Homo sapiens, UniProt Q01543 1-452); conditions: protein: recombinant; tags: N-terminal GST; dsDNA, one strand shown
T1 sequence: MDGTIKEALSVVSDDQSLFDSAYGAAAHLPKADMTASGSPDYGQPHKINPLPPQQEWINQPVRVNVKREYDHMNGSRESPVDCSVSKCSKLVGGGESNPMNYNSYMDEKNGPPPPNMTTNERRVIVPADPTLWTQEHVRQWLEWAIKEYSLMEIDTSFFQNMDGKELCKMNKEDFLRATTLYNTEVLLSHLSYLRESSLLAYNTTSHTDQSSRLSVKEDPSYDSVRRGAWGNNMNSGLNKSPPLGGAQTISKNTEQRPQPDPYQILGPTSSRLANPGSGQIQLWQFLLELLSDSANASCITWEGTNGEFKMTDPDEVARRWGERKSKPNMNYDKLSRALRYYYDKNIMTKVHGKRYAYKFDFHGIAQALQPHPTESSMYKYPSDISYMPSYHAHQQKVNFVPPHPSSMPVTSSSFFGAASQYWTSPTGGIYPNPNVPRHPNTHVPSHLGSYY
Procedure, shortened: (§1)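 Binding signal is given per hexamer as its read frequency for a factor divided by its frequency in the tag-only sample. GST-fused human transcription factors were expressed in yeast, captured on glutathione beads, barcoded with DNA and pooled with that sample, then incubated with 200 nmole of a 16-mer random double-stranded DNA library in Tris/NaCl/DTT/glycerol buffer for 30 min at room temperature. The pools were then washed, crosslinked, proximity-ligated, amplified by PCR and sequenced on an Illumina NextSeq500.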

ELK1 = target: T2, ELK1 (Homo sapiens, UniProt P19419 1-428); conditions: protein: recombinant; tags: N-terminal GST; dsDNA, one strand shown
T2 sequence: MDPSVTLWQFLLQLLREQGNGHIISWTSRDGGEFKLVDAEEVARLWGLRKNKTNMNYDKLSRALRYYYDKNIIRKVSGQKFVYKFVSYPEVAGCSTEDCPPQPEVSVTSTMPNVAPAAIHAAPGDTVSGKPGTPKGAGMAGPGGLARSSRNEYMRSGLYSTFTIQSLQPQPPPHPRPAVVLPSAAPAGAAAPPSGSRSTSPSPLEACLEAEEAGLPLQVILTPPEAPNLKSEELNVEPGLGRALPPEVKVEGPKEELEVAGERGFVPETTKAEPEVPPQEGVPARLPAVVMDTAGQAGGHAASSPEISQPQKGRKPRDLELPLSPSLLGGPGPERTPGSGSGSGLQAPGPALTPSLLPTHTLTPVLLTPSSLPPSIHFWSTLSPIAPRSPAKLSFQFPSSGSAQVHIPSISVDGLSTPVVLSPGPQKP
Procedure, shortened: as §1

GABPA = target: T3, GABPA (Homo sapiens, UniProt Q06546 1-454); conditions: protein: recombinant; tags: N-terminal GST; dsDNA, one strand shown
T3 sequence: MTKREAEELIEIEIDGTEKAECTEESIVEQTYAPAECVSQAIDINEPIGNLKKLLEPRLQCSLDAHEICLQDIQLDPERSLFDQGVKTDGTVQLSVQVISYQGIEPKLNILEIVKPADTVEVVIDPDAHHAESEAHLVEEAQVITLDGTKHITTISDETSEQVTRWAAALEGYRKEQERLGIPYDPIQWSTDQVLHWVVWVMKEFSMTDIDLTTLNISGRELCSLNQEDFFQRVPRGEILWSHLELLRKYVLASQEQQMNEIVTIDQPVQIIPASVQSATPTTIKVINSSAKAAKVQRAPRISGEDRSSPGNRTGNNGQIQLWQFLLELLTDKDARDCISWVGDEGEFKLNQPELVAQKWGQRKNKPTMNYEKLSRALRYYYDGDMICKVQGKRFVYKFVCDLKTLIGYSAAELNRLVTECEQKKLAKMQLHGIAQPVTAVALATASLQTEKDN
Procedure, shortened: as §1

ERG = target: T4, ERG (Homo sapiens, UniProt P11308 1-479); conditions: protein: recombinant; tags: N-terminal GST; dsDNA, one strand shown
T4 sequence: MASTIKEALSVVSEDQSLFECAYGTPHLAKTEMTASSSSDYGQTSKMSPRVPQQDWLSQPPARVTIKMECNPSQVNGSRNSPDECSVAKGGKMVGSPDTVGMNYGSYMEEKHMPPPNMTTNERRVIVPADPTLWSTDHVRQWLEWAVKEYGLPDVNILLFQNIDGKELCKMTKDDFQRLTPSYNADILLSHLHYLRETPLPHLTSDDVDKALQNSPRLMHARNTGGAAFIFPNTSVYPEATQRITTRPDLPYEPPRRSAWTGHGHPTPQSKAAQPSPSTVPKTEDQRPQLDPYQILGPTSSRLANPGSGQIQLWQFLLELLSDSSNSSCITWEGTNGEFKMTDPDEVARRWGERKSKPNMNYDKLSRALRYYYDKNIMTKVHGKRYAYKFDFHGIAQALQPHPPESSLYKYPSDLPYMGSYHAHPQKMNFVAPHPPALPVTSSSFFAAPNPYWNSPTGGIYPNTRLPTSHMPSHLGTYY
Procedure, shortened: as §1

ELF1 = ELF1 (Homo sapiens, UniProt P32519 1-619); conditions: protein: recombinant; tags: N-terminal GST; dsDNA, one strand shown
ELF1, sequence (P32519 whole entry): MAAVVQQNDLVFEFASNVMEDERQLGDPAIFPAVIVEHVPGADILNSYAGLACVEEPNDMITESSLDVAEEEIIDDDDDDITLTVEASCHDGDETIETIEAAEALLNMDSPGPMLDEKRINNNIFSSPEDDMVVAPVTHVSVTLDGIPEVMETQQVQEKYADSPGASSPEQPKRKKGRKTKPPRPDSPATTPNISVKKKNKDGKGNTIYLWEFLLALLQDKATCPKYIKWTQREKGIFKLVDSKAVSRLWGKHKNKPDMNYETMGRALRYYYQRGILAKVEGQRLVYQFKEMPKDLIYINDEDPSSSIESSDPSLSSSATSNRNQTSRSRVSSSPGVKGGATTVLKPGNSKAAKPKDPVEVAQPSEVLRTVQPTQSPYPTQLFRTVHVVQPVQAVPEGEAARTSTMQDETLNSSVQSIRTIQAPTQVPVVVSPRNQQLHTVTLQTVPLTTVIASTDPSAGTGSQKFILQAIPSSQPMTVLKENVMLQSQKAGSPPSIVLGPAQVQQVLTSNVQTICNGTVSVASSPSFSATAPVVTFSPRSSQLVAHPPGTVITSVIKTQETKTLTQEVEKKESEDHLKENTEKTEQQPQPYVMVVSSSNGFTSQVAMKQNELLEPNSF
Procedure, shortened: as §1

EHF = target: T5, EHF (Homo sapiens, UniProt Q9NZC4 1-300); conditions: protein: recombinant; tags: N-terminal GST; dsDNA, one strand shown
T5 sequence: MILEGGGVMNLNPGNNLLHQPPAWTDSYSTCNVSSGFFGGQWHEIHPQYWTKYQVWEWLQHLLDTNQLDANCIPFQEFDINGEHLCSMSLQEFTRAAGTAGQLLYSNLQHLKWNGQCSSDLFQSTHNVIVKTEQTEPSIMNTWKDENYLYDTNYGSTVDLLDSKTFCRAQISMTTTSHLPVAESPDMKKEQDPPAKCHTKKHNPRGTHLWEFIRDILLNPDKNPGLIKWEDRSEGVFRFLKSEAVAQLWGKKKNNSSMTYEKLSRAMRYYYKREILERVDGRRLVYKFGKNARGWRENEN
Procedure, shortened: as §1

SPI1 = SPI1 (Homo sapiens, UniProt P17947 1-270); conditions: protein: recombinant; tags: N-terminal GST; dsDNA, one strand shown
Procedure, shortened: as §1

SPIB = SPIB (Homo sapiens, UniProt Q01892 1-262); conditions: protein: recombinant; tags: N-terminal GST; dsDNA, one strand shown
SPIB, sequence (Q01892 whole entry): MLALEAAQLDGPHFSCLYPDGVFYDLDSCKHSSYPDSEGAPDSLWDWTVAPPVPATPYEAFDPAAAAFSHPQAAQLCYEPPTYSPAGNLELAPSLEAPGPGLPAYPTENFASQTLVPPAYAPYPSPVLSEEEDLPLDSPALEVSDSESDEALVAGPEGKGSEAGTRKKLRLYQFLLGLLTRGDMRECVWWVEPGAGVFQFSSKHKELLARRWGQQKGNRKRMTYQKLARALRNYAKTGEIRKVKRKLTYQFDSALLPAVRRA
Procedure, shortened: as §1

ELK3 = target: T6, ELK3 (Homo sapiens, UniProt P41970 1-407); conditions: protein: recombinant; tags: N-terminal GST; dsDNA, one strand shown
T6 sequence: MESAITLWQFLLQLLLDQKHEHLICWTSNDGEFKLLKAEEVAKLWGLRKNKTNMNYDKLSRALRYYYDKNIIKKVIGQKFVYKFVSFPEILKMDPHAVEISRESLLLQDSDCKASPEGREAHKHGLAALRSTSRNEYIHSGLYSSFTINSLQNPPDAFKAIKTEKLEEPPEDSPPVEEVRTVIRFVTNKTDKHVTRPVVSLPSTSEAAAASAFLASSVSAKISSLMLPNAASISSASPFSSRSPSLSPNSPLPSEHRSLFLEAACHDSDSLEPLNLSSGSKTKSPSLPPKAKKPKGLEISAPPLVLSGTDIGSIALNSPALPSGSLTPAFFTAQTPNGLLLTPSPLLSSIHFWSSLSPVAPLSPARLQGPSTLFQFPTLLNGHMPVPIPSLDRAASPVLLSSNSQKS
Procedure, shortened: as §1

FEV = target: T7, FEV (Homo sapiens, UniProt Q99581 1-238); conditions: protein: recombinant; tags: N-terminal GST; dsDNA, one strand shown
T7 sequence: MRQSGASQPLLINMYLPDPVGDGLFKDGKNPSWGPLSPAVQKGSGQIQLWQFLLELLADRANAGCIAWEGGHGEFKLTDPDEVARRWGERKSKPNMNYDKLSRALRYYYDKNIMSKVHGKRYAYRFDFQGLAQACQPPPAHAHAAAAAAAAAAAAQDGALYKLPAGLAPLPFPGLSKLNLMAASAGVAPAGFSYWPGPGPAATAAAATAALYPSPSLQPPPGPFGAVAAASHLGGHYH
Procedure, shortened: as §1

ETV5 = ETV5 (Homo sapiens, UniProt P41161 1-510); conditions: protein: recombinant; tags: N-terminal GST; dsDNA, one strand shown
ETV5, sequence (P41161 whole entry): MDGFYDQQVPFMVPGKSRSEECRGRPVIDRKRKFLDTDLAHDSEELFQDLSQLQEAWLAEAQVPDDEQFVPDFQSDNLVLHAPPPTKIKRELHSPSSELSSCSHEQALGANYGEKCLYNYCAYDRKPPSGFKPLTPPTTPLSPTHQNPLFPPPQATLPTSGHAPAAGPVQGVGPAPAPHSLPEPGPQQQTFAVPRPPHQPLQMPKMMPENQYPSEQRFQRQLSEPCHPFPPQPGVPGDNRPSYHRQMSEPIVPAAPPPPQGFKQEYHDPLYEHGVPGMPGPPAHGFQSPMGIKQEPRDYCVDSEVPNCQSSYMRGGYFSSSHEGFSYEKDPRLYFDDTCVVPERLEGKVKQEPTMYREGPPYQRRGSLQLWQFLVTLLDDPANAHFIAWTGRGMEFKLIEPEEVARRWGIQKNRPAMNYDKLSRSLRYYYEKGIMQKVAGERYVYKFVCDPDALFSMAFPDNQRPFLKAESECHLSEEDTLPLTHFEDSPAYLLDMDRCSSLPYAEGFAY
Procedure, shortened: as §1

HSF1 = HSF1 (Homo sapiens, UniProt Q00613 1-529); conditions: protein: recombinant; tags: N-terminal GST; chain copies: 3; dsDNA, one strand shown
HSF1, sequence (Q00613 whole entry): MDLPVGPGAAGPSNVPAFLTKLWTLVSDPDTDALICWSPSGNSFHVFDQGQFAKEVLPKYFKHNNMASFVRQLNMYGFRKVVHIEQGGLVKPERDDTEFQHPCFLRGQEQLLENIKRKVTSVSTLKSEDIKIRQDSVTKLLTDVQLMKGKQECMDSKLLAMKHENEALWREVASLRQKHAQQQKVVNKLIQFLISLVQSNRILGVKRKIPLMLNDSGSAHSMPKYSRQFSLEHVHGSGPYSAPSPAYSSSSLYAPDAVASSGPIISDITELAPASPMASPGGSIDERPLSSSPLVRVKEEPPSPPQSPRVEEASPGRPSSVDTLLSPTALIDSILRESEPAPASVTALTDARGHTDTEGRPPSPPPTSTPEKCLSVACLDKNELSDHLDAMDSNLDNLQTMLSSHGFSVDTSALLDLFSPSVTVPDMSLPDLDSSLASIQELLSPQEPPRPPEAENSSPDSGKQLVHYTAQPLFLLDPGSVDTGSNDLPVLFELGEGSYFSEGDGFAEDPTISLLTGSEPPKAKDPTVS
Procedure, shortened: as §1

SPIC = target: T8, SPIC (Homo sapiens, UniProt Q8N5J4 1-248); conditions: protein: recombinant; tags: N-terminal GST; dsDNA, one strand shown
T8 sequence: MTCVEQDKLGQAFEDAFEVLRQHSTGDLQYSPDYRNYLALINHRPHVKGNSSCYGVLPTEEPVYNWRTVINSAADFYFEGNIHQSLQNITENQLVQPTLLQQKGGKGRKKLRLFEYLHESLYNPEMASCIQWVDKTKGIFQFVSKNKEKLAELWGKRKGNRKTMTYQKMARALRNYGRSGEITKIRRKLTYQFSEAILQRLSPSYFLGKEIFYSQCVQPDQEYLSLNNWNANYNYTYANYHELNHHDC
Procedure, shortened: as §1

ELF4 = ELF4 (Homo sapiens, UniProt Q99607 1-663); conditions: protein: recombinant; tags: N-terminal GST; dsDNA, one strand shown
ELF4, sequence (Q99607 whole entry): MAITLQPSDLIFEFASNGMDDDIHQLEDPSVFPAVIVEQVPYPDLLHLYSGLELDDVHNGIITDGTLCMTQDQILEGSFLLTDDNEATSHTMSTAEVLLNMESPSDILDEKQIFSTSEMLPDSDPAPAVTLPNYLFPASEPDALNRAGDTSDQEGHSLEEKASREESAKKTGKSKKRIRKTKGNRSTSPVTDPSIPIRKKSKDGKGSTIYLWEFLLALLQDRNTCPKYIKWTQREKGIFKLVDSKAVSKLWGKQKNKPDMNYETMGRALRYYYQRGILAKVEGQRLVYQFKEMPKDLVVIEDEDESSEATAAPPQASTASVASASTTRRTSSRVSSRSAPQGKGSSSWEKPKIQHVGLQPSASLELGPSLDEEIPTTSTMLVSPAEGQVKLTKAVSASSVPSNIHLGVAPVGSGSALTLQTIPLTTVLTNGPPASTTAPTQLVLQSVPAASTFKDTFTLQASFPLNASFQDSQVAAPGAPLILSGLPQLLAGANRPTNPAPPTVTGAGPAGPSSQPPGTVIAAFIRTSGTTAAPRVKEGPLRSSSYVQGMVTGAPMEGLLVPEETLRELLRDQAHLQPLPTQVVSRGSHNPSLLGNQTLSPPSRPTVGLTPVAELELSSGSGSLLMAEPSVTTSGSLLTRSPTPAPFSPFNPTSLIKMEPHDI
Procedure, shortened: as §1

ELK4 = target: T9, ELK4 (Homo sapiens, UniProt P28324-2 1-405); conditions: protein: recombinant; tags: N-terminal GST; dsDNA, one strand shown
T9 sequence: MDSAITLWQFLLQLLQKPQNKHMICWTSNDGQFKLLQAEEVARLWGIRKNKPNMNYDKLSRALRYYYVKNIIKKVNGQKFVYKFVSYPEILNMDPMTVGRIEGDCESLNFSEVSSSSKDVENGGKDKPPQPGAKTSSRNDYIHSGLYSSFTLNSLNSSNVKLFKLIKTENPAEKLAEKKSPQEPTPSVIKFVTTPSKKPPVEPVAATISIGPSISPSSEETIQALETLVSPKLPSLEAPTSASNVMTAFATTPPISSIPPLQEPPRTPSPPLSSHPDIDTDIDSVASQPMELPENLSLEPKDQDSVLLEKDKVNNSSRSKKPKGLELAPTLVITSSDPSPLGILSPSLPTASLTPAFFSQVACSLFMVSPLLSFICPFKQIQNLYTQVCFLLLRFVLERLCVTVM
Procedure, shortened: as §1

ETV2 = target: T10, ETV2 (Homo sapiens, UniProt O00321 1-342); conditions: protein: recombinant; tags: N-terminal GST; dsDNA, one strand shown
T10 sequence: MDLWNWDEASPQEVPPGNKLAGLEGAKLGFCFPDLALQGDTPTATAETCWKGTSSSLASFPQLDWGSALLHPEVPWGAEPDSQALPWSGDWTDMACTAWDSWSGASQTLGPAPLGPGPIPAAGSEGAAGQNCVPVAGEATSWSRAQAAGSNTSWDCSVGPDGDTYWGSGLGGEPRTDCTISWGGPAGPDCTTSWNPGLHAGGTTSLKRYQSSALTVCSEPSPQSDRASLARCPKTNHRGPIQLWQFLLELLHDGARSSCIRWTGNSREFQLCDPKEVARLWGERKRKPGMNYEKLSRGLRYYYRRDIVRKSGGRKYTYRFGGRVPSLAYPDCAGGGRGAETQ
Procedure, shortened: as §1

ELF3 = target: T11, ELF3 (Homo sapiens, UniProt P78545 1-371); conditions: protein: recombinant; tags: N-terminal GST; dsDNA, one strand shown
T11 sequence: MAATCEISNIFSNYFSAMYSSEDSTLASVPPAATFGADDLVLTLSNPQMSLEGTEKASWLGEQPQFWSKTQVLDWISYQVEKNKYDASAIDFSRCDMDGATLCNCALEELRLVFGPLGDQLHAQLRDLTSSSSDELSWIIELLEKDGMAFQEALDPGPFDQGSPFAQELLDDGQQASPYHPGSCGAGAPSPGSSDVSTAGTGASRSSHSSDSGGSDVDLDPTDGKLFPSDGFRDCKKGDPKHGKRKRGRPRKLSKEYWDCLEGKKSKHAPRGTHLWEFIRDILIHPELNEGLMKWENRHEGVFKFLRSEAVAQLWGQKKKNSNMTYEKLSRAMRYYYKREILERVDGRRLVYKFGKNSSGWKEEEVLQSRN
Procedure, shortened: as §1

CRX = CRX (Homo sapiens, UniProt O43186 1-299); conditions: protein: recombinant; tags: N-terminal GST; dsDNA, one strand shown
CRX, sequence (O43186 whole entry): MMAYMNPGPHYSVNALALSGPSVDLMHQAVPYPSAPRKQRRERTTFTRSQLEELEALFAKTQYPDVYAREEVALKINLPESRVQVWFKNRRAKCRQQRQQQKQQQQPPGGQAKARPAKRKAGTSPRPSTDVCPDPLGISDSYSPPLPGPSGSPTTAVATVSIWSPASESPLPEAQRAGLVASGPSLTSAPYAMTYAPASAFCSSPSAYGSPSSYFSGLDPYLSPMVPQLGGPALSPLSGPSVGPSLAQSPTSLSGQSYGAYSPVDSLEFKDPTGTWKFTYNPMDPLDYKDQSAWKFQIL
Procedure, shortened: as §1

ETV1 = ETV1 (Homo sapiens, UniProt P50549 1-477); conditions: protein: recombinant; tags: N-terminal GST; dsDNA, one strand shown
ETV1, sequence (P50549 whole entry): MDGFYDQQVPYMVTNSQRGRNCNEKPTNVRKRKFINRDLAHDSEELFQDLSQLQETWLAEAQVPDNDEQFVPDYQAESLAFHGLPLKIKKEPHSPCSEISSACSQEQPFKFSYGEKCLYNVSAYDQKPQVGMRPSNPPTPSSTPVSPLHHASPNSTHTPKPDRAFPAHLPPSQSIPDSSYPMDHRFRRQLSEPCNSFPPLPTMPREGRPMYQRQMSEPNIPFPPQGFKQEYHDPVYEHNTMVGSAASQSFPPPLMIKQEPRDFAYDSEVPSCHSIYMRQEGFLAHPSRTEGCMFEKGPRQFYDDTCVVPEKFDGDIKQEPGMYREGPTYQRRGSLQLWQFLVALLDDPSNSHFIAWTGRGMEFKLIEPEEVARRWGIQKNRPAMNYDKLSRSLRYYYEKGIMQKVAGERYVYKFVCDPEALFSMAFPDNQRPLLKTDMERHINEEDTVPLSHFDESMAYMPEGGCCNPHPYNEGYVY
Procedure, shortened: as §1

CTTCTT
binding signal (FLI1): 1.44 fold enrichment (6-mer frequency, TF over GST control)
binding signal (ELK1): 1.58 fold enrichment (6-mer frequency, TF over GST control)
binding signal (GABPA): 1.5 fold enrichment (6-mer frequency, TF over GST control)
binding signal (ERG): 1.63 fold enrichment (6-mer frequency, TF over GST control)
binding signal (ELF1): 1.65 fold enrichment (6-mer frequency, TF over GST control)
binding signal (EHF): 1.53 fold enrichment (6-mer frequency, TF over GST control)
binding signal (SPI1): 1.61 fold enrichment (6-mer frequency, TF over GST control)
binding signal (SPIB): 1.44 fold enrichment (6-mer frequency, TF over GST control)
binding signal (ELK3): 1.61 fold enrichment (6-mer frequency, TF over GST control)
binding signal (FEV): 1.48 fold enrichment (6-mer frequency, TF over GST control)
binding signal (ETV5): 1.59 fold enrichment (6-mer frequency, TF over GST control)
binding signal (HSF1): 1.84 fold enrichment (6-mer frequency, TF over GST control)
binding signal (SPIC): 1.61 fold enrichment (6-mer frequency, TF over GST control)
binding signal (ELF4): 1.6 fold enrichment (6-mer frequency, TF over GST control)
binding signal (ELK4): 1.58 fold enrichment (6-mer frequency, TF over GST control)
binding signal (ETV2): 1.53 fold enrichment (6-mer frequency, TF over GST control)
binding signal (ELF3): 1.45 fold enrichment (6-mer frequency, TF over GST control)
binding signal (CRX): 1.89 fold enrichment (6-mer frequency, TF over GST control)
binding signal (ETV1): 1.48 fold enrichment (6-mer frequency, TF over GST control)
